A short description of assay [1]: inhibitors of TNFa-induced NFkB p65 translocation, primary screen, imaging, HUVEC, MLSMR starter and 10KST1 sets (AID 438;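 active means inhibition above 20% together with a positive visual image hit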;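 further: compound added about 3h40 before a 20 min TNFalpha stimulation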;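 on inhibition: signal is the nuclear over cytoplasmic p65 intensity ratio per well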). Particulars: HUVEC TNFa-induced p65 nuclear translocation; cell count: measured here: nuclei count (cytotoxicity indicator), at 2.08 µM unless noted; inhibition: at 2 µM, stronger effect = higher value unless noted.
Assay [2] is described as follows: reduction of polyQ htt aggregates in cells – imaging, exon1htt(103Q)mCFP cells, high-content imaging, primary screen (AID 483;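 active means visual image review flags a hit and inhibition of aggregation exceeds 20%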;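 further: compound exposure lasted 3 days before fixation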;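 on nuclei count: percent of the per-plate median nuclei count of sample wells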). Particulars: exon1htt(103Q)mCFP cell line, aggregate imaging, at 2 µM; inhibition of aggregation: stronger effect = higher value; nuclei count: measured here: cell count, toxicity.
Assay [3] is described as follows: endothelial E-selectin expression blockers – imaging, HUVEC, immunofluorescence, MLSMR starter and 10KST1 sets, primary screen (AID 487;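 active means visually confirmed hit in the image check and inhibition above 20%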;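 on inhibition: signal is fraction of cell area covered by stained E-selectin grains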;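 on nuclei count: 100% = median nuclei count of all wells on the same plate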). Particulars: HUVEC TNFalpha-induced E-selectin immunofluorescence imaging, at 2 µM; inhibition: stronger effect = higher value; nuclei count: measured here: cell number, toxicity.
Assay [4] deals with Voltage-gated potassium channel subunit beta-2 (Rattus norvegicus) (UniProt P62483). Kind of assay: inhibitors of rat Kvbeta2 reductase activity – biochemical, NADPH fluorescence, primary screen (AID 622;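 active means fluorescence slope higher than the sample average by over 3 SD, cut at about -0.22 in these data, passing the limit was not always enough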;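 further: slope of raw intensity against log time taken from 70 to 1610 s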). Conditions: recombinant KvBeta, 4-cyanobenzaldehyde reduction, at 10 µM, stronger effect = higher value.
Chain of Voltage-gated potassium channel subunit beta-2 (Rattus norvegicus) (P62483 whole entry, looked up): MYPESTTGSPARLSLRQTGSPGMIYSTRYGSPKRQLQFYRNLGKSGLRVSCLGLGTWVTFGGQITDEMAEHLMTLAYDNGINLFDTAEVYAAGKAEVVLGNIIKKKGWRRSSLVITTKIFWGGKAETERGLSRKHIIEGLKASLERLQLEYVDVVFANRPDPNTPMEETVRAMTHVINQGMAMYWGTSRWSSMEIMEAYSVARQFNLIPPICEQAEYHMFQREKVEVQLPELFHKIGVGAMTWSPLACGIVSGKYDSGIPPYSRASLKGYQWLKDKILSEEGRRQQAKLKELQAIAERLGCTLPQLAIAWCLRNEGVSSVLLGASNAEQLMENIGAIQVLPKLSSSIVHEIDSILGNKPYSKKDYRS
The target is the same in assay [5]. Kind of assay: enhancers of rat Kvbeta2 NADPH turnover – biochemical, NADPH fluorescence, primary screen (AID 623).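 Further: fluorescence intensity change per second fitted from 20 to 320 s.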 Particulars: Recombinant KvBeta, NADPH fluorescence decrease slope, 10 min; at 10 µM; stronger effect = lower value.
In assay [6] the target is Alpha-2C adrenergic receptor (Homo sapiens) (UniProt P18825). Put plainly: compounds altering alpha2C-coupled GIRK flux – cell-based, HEK293 alpha2C/GIRK1/2, thallium flux, primary screen (AID 624;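 active means fluorescence slope after compound addition differing from the mean of all screened samples at 99.7% confidence, in either direction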;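 further: slope of fluorescence ratio to pre-addition baseline per second over 15 to 24 s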). Particulars: thallium flux BTC fluorescence, at 10 µM, actives lie on both sides.
Chain of Alpha-2C adrenergic receptor (Homo sapiens) (P18825 whole entry, looked up): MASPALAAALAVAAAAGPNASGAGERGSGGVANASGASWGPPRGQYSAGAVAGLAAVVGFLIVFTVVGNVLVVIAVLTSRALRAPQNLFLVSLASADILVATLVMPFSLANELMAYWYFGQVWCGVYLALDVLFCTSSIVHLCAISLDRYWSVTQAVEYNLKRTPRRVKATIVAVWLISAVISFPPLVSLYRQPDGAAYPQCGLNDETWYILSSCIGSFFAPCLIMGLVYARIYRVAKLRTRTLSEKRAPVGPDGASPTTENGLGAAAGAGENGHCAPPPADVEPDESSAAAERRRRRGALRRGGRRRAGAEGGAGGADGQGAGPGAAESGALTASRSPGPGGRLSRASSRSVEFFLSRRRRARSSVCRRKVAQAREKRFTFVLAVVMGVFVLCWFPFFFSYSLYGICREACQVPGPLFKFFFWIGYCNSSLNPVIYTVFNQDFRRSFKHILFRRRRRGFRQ
A short description of assay [7]: blockers of RIG-like receptor reporter activation – cell-based, Sendai virus stimulus, luciferase, 10K MLSCN set, TLR/RLR signaling modifier project, primary screen (AID 602276;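 active means inhibition at or above 50% at 10 µM; inactive means inhibition below 50%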;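 further: firefly luciferase from ISG56 promoter only with Renilla not read in this screen; 0% = Sendai virus plus DMSO and 100% = medium plus DMSO without virus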). Particulars: HEK293 RL24 IRF3 luciferase reporter, at 10 µM, stronger effect = higher value. On the technique in general: In a reporter assay the amount or activity of a reporter protein is the signal.

Assay [8] can be described thus: TLR3 IRF3 reporter activation blockers – cell-based, poly I:C stimulus, luciferase, 10K MLSCN set, primary screen (AID 602277;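 active means inhibition of the reporter signal at or above 50%; inactive means inhibition below 50%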). Particulars: HEK293-TLR3 RL24 IRF3 luciferase reporter, at 10 µM, stronger effect = higher value.

Calls of active or inactive are those of the source.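 How the source made its calls, unless noted: active means NADPH fluorescence slope more negative than the mean of all samples by about 3 SD, 99.7% confidence; inactive means the rest.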

What is called inhibition is the change of the read-out against control, counted positive when it falls.

Compound `O=C(c1ccc2nc(-c3ccco3)c(-c3ccco3)nc2c1)N1CCC2(CC1)OCCO2` came in with a cell count in assay [1] of 597. Moreover, the inhibition was -12.6% (inactive) in assay [1], 9% (inactive) in assay [3], -1.04% (inactive) in assay [7] and -7.99% (inactive) in assay [8]. In assay [2], the inhibition of aggregation was -4.6% (inactive). Moreover, the nuclei count in assay [2] came out at 93.5%; in assay [3], 105%. Further, the fluorescence slope in assay [4] was -0.104 (inactive). For the same compound, in assay [5], the NADPH fluorescence slope is -5.1e-06 (inactive). For the same compound, the slope in assay [6] is 0.00382 (inactive).
For the compound `O=C(c1sc2ccccc2c1Cl)N1CCC2(CC1)OCCO2`, the cell count in assay [1] amounted to 388. Also, the inhibition was 2.5% (inactive) in assay [1], -59.7% (inactive) in assay [3], -10.2% (inactive) in assay [7] and -29.6% (inactive) in assay [8]. In addition, the inhibition of aggregation in assay [2] was -5.9% (inactive). In addition, the nuclei count in assay [2] stood at 107%; in assay [3], 105%. Besides, in assay [4], the fluorescence slope was -0.405 (inactive). Besides, in assay [5], the NADPH fluorescence slope was 3e-05 (inactive). Also, the slope in assay [6] was 0.00266 (inactive).
`C(#CCN1CCOCC1)COCC#Cc1ccccc1` displayed a cell count in assay [1] of 422. In addition, the inhibition was 1.2% (inactive) in assay [1], -4.6% (inactive) in assay [3], 8.54% (inactive) in assay [7] and 30.6% (inactive) in assay [8]. Further, the inhibition of aggregation in assay [2] is 12.8% (inactive). Moreover, the nuclei count was 94.4% in assay [2] and 112% in assay [3]. Besides, the fluorescence slope in assay [4] was -0.622 (inactive). Further, the NADPH fluorescence slope in assay [5] was -5e-05 (inactive). In addition, the slope in assay [6] is 0.00639 (inactive).
With `COc1ccccc1N1CCN(Cc2c(F)cccc2F)CC1`, the cell count in assay [1] came to 410. The inhibition is -1.1% (inactive) in assay [1], -26.3% (inactive) in assay [3], 15.2% (inactive) in assay [7] and 27.3% (inactive) in assay [8]. Further, the inhibition of aggregation in assay [2] is 13.8% (inactive). In addition, the results for the nuclei count in assay [2] and in assay [3] were 98.7% and 118%, respectively. In assay [4], the fluorescence slope was -0.431 (inactive). The NADPH fluorescence slope in assay [5] is -1.4e-05 (inactive). Besides, the slope in assay [6] was 0.00585 (inactive).
Compound `CCCCCCOc1ccc(CN2CCN(C)CC2)cc1` gave a cell count in assay [1] of 302. Further, the inhibition in assay [1] is -5% (inactive); in assay [3], -127% (inactive); in assay [7] it was 25.8% (inactive); in assay [8], 8.4% (inactive). The inhibition of aggregation in assay [2] is 2.1% (inactive). Further, the values for the nuclei count in assay [2] and in assay [3] were 107% and 128%, respectively. The fluorescence slope in assay [4] is -0.46 (inactive). Further, the NADPH fluorescence slope in assay [5] is -0.000138 (inactive). Further, the slope in assay [6] was 0.00769 (inactive).
With `c1cncc(CNC2=NCCCCC2)c1`, the cell count in assay [1] came to 315. The inhibition in assay [1] is 2.9% (inactive); in assay [3] it was -154% (inactive); in assay [7], 5.89% (inactive); in assay [8], 24.1% (inactive). In assay [2], the inhibition of aggregation was 2.4% (inactive). For the same compound, the nuclei count in assay [2] was determined as 114%; in assay [3], 127%. In addition, the fluorescence slope in assay [4] was -0.469 (inactive). Also, the NADPH fluorescence slope in assay [5] is -0.000124 (inactive). The slope in assay [6] is 0.0069 (inactive).
In turn, `CN(C)c1cc(N)c2c(n1)CCC2` (tested in a mixture with another compound) showed a cell count in assay [1] of 443. Further, the inhibition is -0.3% (inactive) in assay [1], -17.4% (inactive) in assay [3], 11.4% (inactive) in assay [7] and 17.8% (inactive) in assay [8]. Moreover, the inhibition of aggregation in assay [2] was -9% (inactive). Also, the results for the nuclei count in assay [2] and in assay [3] were 98.2% and 124%, respectively. Also, the fluorescence slope in assay [4] is -0.376 (inactive). Further, the NADPH fluorescence slope in assay [5] is -5.8e-05 (inactive). Further, in assay [6], the slope was 0.00598 (inactive).
In turn, `CCC(C(=O)N1CCC2(CC1)OCCO2)c1ccccc1` (centres undefined) yielded a cell count in assay [1] of 391. In addition, the inhibition in assay [1] is 8.2% (inactive); in assay [3], -81.6% (inactive); in assay [7], 14.2% (inactive); in assay [8], 7.25% (inactive). Also, the inhibition of aggregation in assay [2] is 18.1% (inactive). For the same compound, the nuclei count was found to be 111% in assay [2] and 99.5% in assay [3]. Moreover, the fluorescence slope in assay [4] was -0.381 (inactive). The NADPH fluorescence slope in assay [5] was -2.6e-05 (inactive). In assay [6], the slope was 0.00492 (inactive).
For the compound `CN1CCC(N(C)c2ncnc3ccc(Br)cc23)CC1`, the cell count in assay [1] turned out to be 336. Further, the inhibition in assay [1] is 5% (inactive); in assay [3], 42.2% (inactive); in assay [7], 10.9% (inactive); in assay [8] it was 23.5% (inactive). Moreover, the inhibition of aggregation in assay [2] is 4.3% (inactive). Besides, the nuclei count in assay [2] is 94.9%; in assay [3], 79.5%. Moreover, in assay [4], the fluorescence slope is -0.606 (inactive). Besides, in assay [5], the NADPH fluorescence slope was -3.4e-05 (inactive). Moreover, the slope in assay [6] is 0.00666 (inactive).
As to `Cc1cc(C)c(C(=O)CN2CCOCC2)c(C)c1`, the cell count in assay [1] came to 408. The inhibition in assay [1] is 7.3% (inactive); in assay [3], -77.5% (inactive); in assay [7] it was 13.2% (inactive); in assay [8] it was 24.8% (inactive). The inhibition of aggregation in assay [2] was 7.9% (inactive). Besides, the results for the nuclei count in assay [2] and in assay [3] were 89.5% and 115%, respectively. For the same compound, the fluorescence slope in assay [4] was -0.419 (inactive). Also, the NADPH fluorescence slope in assay [5] was -0.000154 (inactive). Also, in assay [6], the slope was 0.00628 (inactive).
`CCCNS(=O)(=O)c1ccc(OCC(=O)N2CCN(Cc3ccccc3)CC2)cc1` yielded a cell count in assay [1] of 296. Further, the inhibition was -7.1% (inactive) in assay [1], -3.1% (inactive) in assay [3], -3.33% (inactive) in assay [7] and -4.45% (inactive) in assay [8]. Also, the inhibition of aggregation in assay [2] is -5% (inactive). In addition, the nuclei count was found to be 115% in assay [2] and 110% in assay [3]. Besides, the fluorescence slope in assay [4] was -0.476 (inactive). For the same compound, the NADPH fluorescence slope in assay [5] was -7e-05 (inactive). Further, the slope in assay [6] was 0.00533 (inactive).
`Cc1ccccc1-n1c(O)c(C=NCCN2CCOCC2)c(=O)[nH]c1=O`: the cell count in assay [1] stood at 335. Moreover, the inhibition is -9.5% (inactive) in assay [1], -110% (inactive) in assay [3], 1.33% (inactive) in assay [7] and -0.798% (inactive) in assay [8]. Further, in assay [2], the inhibition of aggregation was -8.6% (inactive). Also, the nuclei count worked out at 138% in assay [2] and 135% in assay [3]. Moreover, the fluorescence slope in assay [4] is -0.432 (inactive). The NADPH fluorescence slope in assay [5] is -2.7e-05 (inactive). The slope in assay [6] was 0.00516 (inactive).
Take `CCCC(C)C1C(C#N)=C(N)Oc2c1c(=O)oc1ccccc21` (centres undefined): in assay [1], the cell count amounted to 547. Further, the inhibition in assay [1] was -13.2% (inactive); in assay [3], -29.8% (inactive); in assay [7], 7.33% (inactive); in assay [8], 22.2% (inactive). The inhibition of aggregation in assay [2] is 9.9% (inactive). Besides, the nuclei count stood at 86.4% in assay [2] and 108% in assay [3]. Further, the fluorescence slope in assay [4] was -0.422 (inactive). The NADPH fluorescence slope in assay [5] was 2.9e-06 (inactive). In addition, in assay [6], the slope was 0.00396 (inactive).
In the case of `CCCCNC(=O)c1c(N)n(CCCOC)c2nc3ccccc3nc12`, in assay [1], the cell count was 447. In addition, the inhibition in assay [1] was 14.6% (inactive); in assay [3] it was 0.8% (inactive); in assay [7], -5.16% (inactive); in assay [8], -28.3% (inactive). In addition, the inhibition of aggregation in assay [2] was 16.7% (inactive). Also, the nuclei count was found to be 95% in assay [2] and 111% in assay [3]. For the same compound, in assay [4], the fluorescence slope was -0.245 (inactive). Also, the NADPH fluorescence slope in assay [5] was -2.4e-06 (inactive). Further, the slope in assay [6] was 0.00654 (inactive).

The values are drawn from PubChem BioAssay.
